The full ranking holds about 68,000 sequences; the median of “fluorescence intensity (a.u.)” is about 9,100, and the highest 2% start at about 16,000. Shown is part of a subset that was picked to be rich in the highest values.

Chain of OsWRKY34 (Q0JBA9 entry or part of it): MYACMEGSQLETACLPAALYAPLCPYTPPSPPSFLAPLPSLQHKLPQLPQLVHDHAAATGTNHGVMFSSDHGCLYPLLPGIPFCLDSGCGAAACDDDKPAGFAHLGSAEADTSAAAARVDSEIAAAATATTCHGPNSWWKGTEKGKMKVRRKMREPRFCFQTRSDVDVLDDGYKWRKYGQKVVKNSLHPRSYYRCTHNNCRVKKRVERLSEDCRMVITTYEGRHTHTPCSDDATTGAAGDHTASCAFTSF

The target of this experiment is OsWRKY34 (Oryza sativa, UniProt Q0JBA9 1-250). Description: protein-binding microarray (RPBM); PBS, 2% BSA, 51.3 ng/ul salmon testes DNA, 50 uM zinc acetate, 200 nM TF, 25 C, 1 h; high values mean tight binding. The settings on record: protein: recombinant; tags: N-terminal polyhistidine and DsRed monomer fusion (pET32a); label: CyDye5-dUTP incorporated in the synthesized complementary strand; 3' TTTTT single-stranded linker to array surface; dsDNA, one strand shown. The procedure, abridged:
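For the binding signal, per-feature fluorescence intensity was read in arbitrary units on an Axon 4000B scanner. Before scanning, a 2% BSA-blocked custom Agilent array made double-stranded with Cy5-dUTP was washed after 1 h at 25 °C with 200 nM protein and 50 µM zinc acetate. The proteins were Ni–NTA-purified transcription factors with N-terminal polyhistidine and DsRed fusions, expressed in E. coli BL21-CodonPlus.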
For “TGACATTTAAATTCTGTTTCTCTCTTTGTGTTTTAGTTCCCGGAGTCACCTAGTGCAG”, the binding signal is 9720 fluorescence intensity (a.u.).
“GCACCAACCATCTCACCCGTCCGACGTGGCAGCAGCAACCCGGAGTCACCTAGTGCAG”: the binding signal is 8770 fluorescence intensity (a.u.).
As to “CTTAATCGGTATGGGGAGAGTGTTCTTATTGTTTCATTTACGGAGTCACCTAGTGCAG”, the binding signal was 16800 fluorescence intensity (a.u.).
As for “ACGTGTACGGCGCGGGGTGGAGGTGAGGGGTGGTGGGGCCCGGAGTCACCTAGTGCAG”, the binding signal was 18000 fluorescence intensity (a.u.).
Turning to “TCGGCGGCGAGGTGGTGGCGGTGGCGGTGGTGGGAGTAGTCGGAGTCACCTAGTGCAG”, the binding signal is 15200 fluorescence intensity (a.u.).
For “TTCATATTCTTTTTTTTTTCGAGGTCATACTTTTTAATTCCGGAGTCACCTAGTGCAG” the value was 12200 fluorescence intensity (a.u.).
Consider “AGGCGGAGGAGGGGAGGCGGAAGGGGTTCGCGTCGGCGGCCGGAGTCACCTAGTGCAG”, for which the binding signal was 12200 fluorescence intensity (a.u.).
With “TCGAGAGGTGGGGAGGGGAGGGGAGCAGAGGGCGGCATCGCGGAGTCACCTAGTGCAG”, the binding signal is 18600 fluorescence intensity (a.u.).
On to “CGTAGAAGATGTTGCTGTTGCCGCCGTTGACGAACTTGGTCGGAGTCACCTAGTGCAG”, for which the binding signal is 8810 fluorescence intensity (a.u.).
For “TGCGGGGCGCAAGGCGCGCGGTAGGGGAGGGGTTAGCGCTCGGAGTCACCTAGTGCAG”, the binding signal was 8190 fluorescence intensity (a.u.).
The result for “TTGTAAGTTAGGGACCTGTTGTATCTGATTTTTTGGTTGACGGAGTCACCTAGTGCAG” reads 8210 fluorescence intensity (a.u.); that for “GTACTACTCCAAATCGTGTTCCACATTTCTATTTTGCACACGGAGTCACCTAGTGCAG”, 10200 fluorescence intensity (a.u.); that for “CTTGCTCTCCTCTCTCGTGCTCCATCGATCGATCGATCTCCGGAGTCACCTAGTGCAG”, 9660 fluorescence intensity (a.u.).
As to “GCTCCACCTACTCCGCTCCCCTCTGCTCGGCTGCTCCCATCGGAGTCACCTAGTGCAG”, the binding signal was 8470 fluorescence intensity (a.u.).
For “TACACCGTCCCAACCGGCTTTGTTTGACTTGTCCGACCAGCGGAGTCACCTAGTGCAG” the value was 8330 fluorescence intensity (a.u.); for “CATCTCCTCCGTTTTCCGCGCACATGTTTTTTAAACTGCTCGGAGTCACCTAGTGCAG”, 10400 fluorescence intensity (a.u.).
For “CGTTGACTTTTTTTCAACGTTTAATAATTTATCTTATTCACGGAGTCACCTAGTGCAG”, the binding signal is 12900 fluorescence intensity (a.u.).
As to “TCCGTTTCGGAATGTTTGACGCCGTTGACTTTTTATTACACGGAGTCACCTAGTGCAG”, the binding signal was 25400 fluorescence intensity (a.u.).
Consider “GAAAACCTAGGGTTAGGTTTGGTGGGGTTGGCAGCTTTCGCGGAGTCACCTAGTGCAG”, for which the binding signal was 16400 fluorescence intensity (a.u.).
For “ACTTTTACATAGAATTTTTTTTTGAACACACCGTTTAGCACGGAGTCACCTAGTGCAG” the value was 8510 fluorescence intensity (a.u.); for “AGATGACGCCGTTGACTTTTTATCACATGTTTAACCATTCCGGAGTCACCTAGTGCAG”, 42300 fluorescence intensity (a.u.); for “CGCGTAACCCACCCAATGTTTCACTCCTGCAGCACTTGACCGGAGTCACCTAGTGCAG”, 9370 fluorescence intensity (a.u.).
With “TGCTGCTGCTGTTGTTCGTGTATTGCTCCATCTGTGCACGCGGAGTCACCTAGTGCAG”, the binding signal was 9920 fluorescence intensity (a.u.).
For the sequence “ATCACCTTGCTCGATCGCCTCCGTTGTTTTGCACTAAATTCGGAGTCACCTAGTGCAG”, the binding signal was 8620 fluorescence intensity (a.u.).
Consider “GGTGCGGGGTGGCGGTGCTCGGCCACAGCGGCGCGCGGGGCGGAGTCACCTAGTGCAG”, for which the binding signal is 8130 fluorescence intensity (a.u.).
As for “AGACAAACTCTGGTTTCCGTGTCCAACGTTTGACCGTTCGCGGAGTCACCTAGTGCAG”, the binding signal was 11300 fluorescence intensity (a.u.).
As for “TTCTTTTGCCGTGCTCCCAGATTCTCCGGTCGCCACGACTCGGAGTCACCTAGTGCAG”, the binding signal was 8590 fluorescence intensity (a.u.).
Turning to “TTTTTTGTCGGACTTTTTTCTTCATTTTTTACCTCTTTTGCGGAGTCACCTAGTGCAG”, the binding signal is 16900 fluorescence intensity (a.u.).
Take “TATATCCTATCTCTCACTTCACTCATATAGTGGTTAACTCCGGAGTCACCTAGTGCAG”: the binding signal was 9570 fluorescence intensity (a.u.).
Consider “CCTCGCCGAAGCCTCTCTACCTCTGTGTGTCTCTCTCTCCCGGAGTCACCTAGTGCAG”, for which the binding signal is 8120 fluorescence intensity (a.u.).
“CTACATGGGTGTTGACTCATTTTATTTATCTTTTTCTCCACGGAGTCACCTAGTGCAG”: the binding signal is 10300 fluorescence intensity (a.u.).
“GCGGCGGTGGTTAGGGTTTGGGGCTCGTCGGCGTCGGCGACGGAGTCACCTAGTGCAG”: the binding signal is 10900 fluorescence intensity (a.u.).
Consider “TGAGGTGAGGGCAGGGGCAGGGGCAGGGCGGACTGGCCAACGGAGTCACCTAGTGCAG”, for which the binding signal was 8680 fluorescence intensity (a.u.).
Turning to “TCAAACCTCGCGACTTCTTCTTCCACCTCTCGCTCCGGGCCGGAGTCACCTAGTGCAG”, the binding signal is 11800 fluorescence intensity (a.u.).
Turning to “CCTCATTTGCTTCTTCTTCTTCTTCCTCCTCTTTGTTTCACGGAGTCACCTAGTGCAG”, the binding signal was 9120 fluorescence intensity (a.u.).
The result for “GTTTGTCAAAAAGTCAACGGCGTCATATATTATACGGAGGCGGAGTCACCTAGTGCAG” reads 18800 fluorescence intensity (a.u.).
For “GGCTTCATCACAGCATCCATCGCCGCCGGCCACCACCACCCGGAGTCACCTAGTGCAG” the value was 12700 fluorescence intensity (a.u.); for “GTGGTGGGTGGTGGCCGCGCTGCTGCGCGGTGGGTCGCATCGGAGTCACCTAGTGCAG”, 11400 fluorescence intensity (a.u.); for “ATCCATGGGCCTCGTTGGTTATAGCCTGTGTGCATCAACACGGAGTCACCTAGTGCAG”, 8230 fluorescence intensity (a.u.).
Turning to “CATGCGGGGCGCGGGCGGCGGTGCAGGGCGGGGTGCGGCCCGGAGTCACCTAGTGCAG”, the binding signal is 8730 fluorescence intensity (a.u.).
With “TCAATTTTCTTGTTGACTCGGTGTTTTTGACTGTGGTCAACGGAGTCACCTAGTGCAG”, the binding signal was 10900 fluorescence intensity (a.u.).
For “TTCTCCCTTTATTTTTGTTTATATAATTTCCAGATCAAAGCGGAGTCACCTAGTGCAG”, the binding signal was 8890 fluorescence intensity (a.u.).
